Vaccinia Venus: vaccinia inhibition (Venus reporter); Potency, µM (series often up to 36.5 µM), for the others: at the highest dose activity change, negative = inhibition, most hits filed as inhibitors; Vaccinia virus Venus reporter expression, fluorescence; AID 720580; 330,000 tested, 0.46% active; calls by dose curve; tested in A549 cells; also: % is scaled to controls: 0 for no effect and ±100 for the full control effect; nearly all actives have a fitted effect of over 30% in size
HCV inh: blocks hepatitis C virus; Huh7.5.1 HCVcc-Cre infection, luciferase reporter, 44 h; AID 651820; Potency, µM (doses to about 41.8 µM), without a hit: top-dose activity change, negative = inhibition, most hits filed as inhibitors; 340,000 tested, 3.4% active; also: % is scaled to controls: 0 for no effect and ±100 for the full control effect
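Cells seeded at 1,000/well and cultured 4 h, then compounds added followed by HCVcc-Cre virus (~0.5 moi). After 44 h further culture, luciferase substrate was added, plates held 15 min at room temperature, and luminescence read for 15 sec.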
Pf growth 48h: P. falciparum growth inhibition at 48 hours (one generation). AID 504832. P. falciparum luciferase growth in erythrocytes, 48 h. Potency, µM (series often up to 28.7 µM), without a hit: top-dose activity change, negative = inhibition, most hits filed as inhibitors. 310,000 tested, 5.9% active; also: % is scaled to controls: 0 for no effect and ±100 for the full control effect
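Here the parasites carry a stable luciferase gene and grow inside erythrocytes in Albumax-based RPMI medium with compound for one erythrocytic cycle. Activity is scored as loss of luminescent signal.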
Vaccinia mCherry: vaccinia inhibition (mCherry reporter) | Vaccinia virus mCherry reporter infection, fluorescence | Potency, µM (top dose mostly 36.5 µM), for inactives: at the top dose activity change, negative = inhibition, most hits filed as inhibitors | AID 720579 | 310,000 tested, 0.63% active; calls by dose curve; tested in A549 cells; also: % is scaled to controls: 0 for no effect and ±100 for the full control effect; nearly all actives have a fitted effect of over 35% in size
NS1 function inh: inhibitors of influenza NS1 protein function; Potency, µM (highest dose often 46.1 µM), for the others: top-dose activity, positive = more growth; 270,000 tested, 0.4% active; AID 2326; calls by dose curve; also: actives are rising curves; nearly all actives have a fitted effect of over 50% in size
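Growth recovery, yeast-based: influenza A NS1 expressed in S. cerevisiae causes slow growth, and suppressors are detected by OD600. The parent strain without NS1 is used as positive control.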
Pf growth 96h: P. falciparum growth inhibition at 96 hours; 320,000 tested, 6.9% active; Potency, µM (highest dose often 28.7 µM), inactives show at the top dose activity change, negative = inhibition, most hits filed as inhibitors; P. falciparum luciferase reporter growth, 96 h; also: % is scaled to controls: 0 for no effect and ±100 for the full control effect
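Two parasite generations (96 h, 37 C, 5% CO2) of compound exposure in infected erythrocytes (0.05% parasitemia, 2% hematocrit). Luciferase-reporter P. falciparum; decreased luminescence indicates inhibited growth, aimed at apicoplast-acting delayed death.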
* hit, by the source's call; i = inactive; ? = inconclusive; . = no result given; [ ] = dose if it differs, or a comment. In the library only some 11% were active in any assay of this set; here they are far more common. Unless noted, calls follow the shape of the dose curve; as a rule, active = well fitted inhibition curve with a large enough effect; inconclusive = small, poorly fitted or top-dose-only effect, or another doubt; inactive = no such curve, though single readings can be large or run the other way. Potency is read from the fitted curve at half-maximal effect.

SMILES | Vaccinia Venus | HCV inh | Pf growth 48h | Vaccinia mCherry | NS1 function inh | Pf growth 96h
COC(C#CCCN(C)C)(c1ccccc1)c1ccccc1 | -7% | -16% | 1.7µM* | -18% | -6% | ?
COc1cccc2cc(C(=O)CS(=O)(=O)c3ccc(C)cc3)c(=O)oc12 | . | 16% | 4% | . | 6% | 4.7µM*
C[C@@H]1CN([C@H](C)CO)C(=O)CCCn2nncc2CO[C@H]1CN(C)Cc1ccc(C(=O)O)cc1 | -1% | . | . | -17% | . | .
CCc1ccccc1NC(=S)N1CCN(c2ccccn2)CC1 | -10% | 5% | 10% | -9% | -6% | 28%
COc1cc(C(CC(=O)Nc2cccc(C(C)=O)c2)N2Cc3ccccc3C2=O)cc(OC)c1OC (configuration not stated) | -5% | . | . | -7% | . | .
COc1ccc(/C=C2\CCCc3c2nc2ccccc2c3C(=O)OCC(=O)c2c(N)n(C)c(=O)n(C)c2=O)cc1 | . | -22% | ? | . | ? | 4.1µM*
Cc1ccc(S(=O)(=O)N2CCC(=O)N(C(COCc3ccc(Cl)cc3)C(C)C)CC2)cc1 (configuration not stated) | -15% | ? | ? | -1% | -16% | ?
Cc1nc(C)c(-c2ccc(SCC(=O)Nc3ccc(C)c(F)c3)nn2)s1 | -12% | . | . | -2% | . | .
Cc1ccc(C(=O)CCC(=O)N2CCN(c3ccccc3O)CC2)cc1 | -11% | ? | ? | ? | . | -15%
COC(=O)[C@@]12CCCN1[C@H](c1ccc(-c3ccc4c(c3)OCO4)c(OC)c1)[C@H]1C(=O)N(C)C(=O)[C@H]12 | -6% | ? | ? | -5% | . | ?
COC(=O)c1ccccc1NC(=O)C(C)n1nc(C)c2c(C)n(-c3ccccc3)nc2c1=O (configuration not stated) | . | -16% | ? | . | 20% | 9.3µM*
Cc1ccc(N(CC(=O)NC2CCCCCC2)S(=O)(=O)c2c(C)nn(C)c2C)cc1 | . | -3% | 0% | . | -10% | 12µM*
N#Cc1nc(N(c2ccccc2)c2ccccc2)nc(-n2cccc2)n1 | -15% | . | . | -25% | . | .
O=C(NCCCN1CCCCCC1)C(c1ccccc1)C1CCCCC1 (configuration not stated) | -25% | . | . | -9% | . | .
Cc1cc(C(=O)NC2CCCCC2)c(C)n1-c1ccc(F)cc1 | -6% | 10% | 50% | -1% | -7% | 0%
CC(=O)c1ccc2noc(-c3cccc(F)c3)c2c1 | -15% | 2.2µM* | 0% | i | -7% | 13%
Cc1ccccc1NC(=O)CN(C)S(=O)(=O)c1ccc2c(c1)n(C)c(=O)c(=O)n2C | . | 18% | ? | . | 11% | 10µM*
CCNC(=S)N(CCc1c(C)[nH]c2ccccc12)Cc1cc(OC)c(OC)c(OC)c1 | -19% | ? | ? | -29% | -14% | ?
Cc1ccc(S(=O)(=O)N2CCN(C(=S)NCC3CCCO3)CC2)cc1 (configuration not stated) | -16% | 4% | 3.7µM* | -14% | . | 3.3µM*
CCc1cc2c(N3CCCCC3)ncnc2s1 | -22% | 11µM* | -16% | . | -105% | 16%
CCCN1Cc2cccc(C(=O)Nc3ccc(CN4CCCC4)cc3)c2C1=O | -28% | -25% | 9.3µM* | ? | -3% | .
OC(O)C(Cl)(Cl)Cl | . | . | -21% | . | . | ?
Cc1ccc(-c2cc(-c3ccc(C)cc3)[n+](-c3ccc(C(=O)[O-])cc3)c(-c3ccc(C)cc3)c2)cc1 | -12% | 2.5µM* | 3.7µM* | -13% | . | ?
Cc1cccc2nc(CSc3nncn3-c3ccccc3)cn12 | -9% | 15% | 28% | . | -1% | -8%
Cc1cc(N)ccc1-n1c(C)ccc1C | 6% | 1% | 7.4µM* | 18% | 6% | 11%
SMILES | Vaccinia Venus | HCV inh | Pf growth 48h | Vaccinia mCherry | NS1 function inh | Pf growth 96h
CC(=O)Nc1cccc(C(=O)NC(C)c2ccc(-n3ccnc3)cc2)c1 (configuration not stated) | 7% | -11% | -18% | 2% | 9% | -7%
COC(=O)C1=C(c2cccc(C#N)c2)C[C@@H]2CC[C@H]1N2C(=O)NCC1CC1 | -16% | 26% | 40% | -8% | . | 9%
COc1cc(OC)c(NC(=O)c2cc3ccccc3cc2O)cc1Cl | -7% | 32µM* | . | -19% | . | .
CCCc1cc(=O)oc2c3c(cc(OCC(=O)NCC4CCC(C(=O)O)CC4)c12)OC(C)(C)CC3 (configuration not stated) | -10% | -23% | ? | -11% | 9% | 1.3µM*
Cc1ccc(C(=O)Nc2ccc(C(=O)OCc3cc(=O)n4ccsc4n3)cc2)cc1 | -2% | . | -20% | -11% | . | ?
CC(C)N(CCn1c(=S)[nH]c2ccccc2c1=O)C(C)C | -8% | -17% | . | -12% | 1% | 2.9µM*
CC1CCN(c2nc3c(cc2C#N)COC(C)(C)C3)CC1 | -15% | -5% | ? | -15% | -2% | 20%
Cc1ccsc1CN(C)C(=O)C(NC(=O)c1cccc(S(=O)(=O)N2CCOCC2)c1)C(C)C (configuration not stated) | . | -17% | 13µM* | . | . | ?
COc1ccc(S(=O)(=O)N2CCC(C(=O)Nc3ccccc3)CC2)cc1OC | -4% | . | . | 7% | . | .
COc1ccc(S(=O)(=O)N2CCOCC2)cc1NS(=O)(=O)/C=C/c1ccccc1 | -7% | 23% | 0% | -9% | . | -6%
O=C(COc1ccc(Cl)cc1Cl)NCCCn1ccnc1 | . | -2% | 6.6µM* | . | 12% | .
CCN1CCN(CCCNC(=O)c2ccc3c(c2)NC(=O)/C(=C\c2cccc(C)c2)S3)CC1 | . | 1.8µM* | ? | . | -8% | -26%
COc1ccc(Cl)cc1NC(=O)CN(C)C(=O)c1cc(-c2ccncc2)nc2ccccc12 | -20% | -26% | 9.3µM* | -9% | . | 5.2µM*

Bioassay records as filed in PubChem BioAssay.
